From the supplement of paper PMC10849652
About 7,900 targets were measured; listed, in parts, are those with a hit and a random draw of the rest. About 0.6% of all pairs of compound and target were hits.

Each target was assayed with CC1=NC(=CC=C1)C2=C(N=C(N2)C(C)(C)C)C3=CC4=NC=CN=C4C=C3 (assay: log2 fold change, soluble protein after heating vs DMSO (PISA); higher = thermal stabilisation; K562 cells, 10 uM, 30 min; active = over 0.2 and 3.5 SD of the protein, either way, in both replicates (recomputed)).
How it was run: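 K562 cells at 2×10^6 cells/mL were treated with 10 μM compound for 30 min. Aliquots were heated for 3 min across 48°C-58°C, pooled, and extracted in PBS with 0.5% NP-40 at 4°C; soluble protein was the supernatant after 21,000xg for 90 min. Soluble protein was quantified by TMTpro 16plex LC-MS/MS with channel sums equalised, and reported as log2 fold change in thermal stability against DMSO controls, with values from duplicates.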

Chain of UniProt Q8WWC4 (Q8WWC4 whole entry, looked up): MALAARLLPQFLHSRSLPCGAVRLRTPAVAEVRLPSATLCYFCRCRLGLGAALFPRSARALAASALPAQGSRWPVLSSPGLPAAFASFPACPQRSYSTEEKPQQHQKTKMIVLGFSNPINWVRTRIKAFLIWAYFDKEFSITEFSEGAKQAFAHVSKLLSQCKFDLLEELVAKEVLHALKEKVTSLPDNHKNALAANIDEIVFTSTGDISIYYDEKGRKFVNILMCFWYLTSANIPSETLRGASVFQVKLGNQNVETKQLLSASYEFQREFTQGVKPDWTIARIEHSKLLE
Chain of UniProt Q96A72 (Q96A72 whole entry, looked up): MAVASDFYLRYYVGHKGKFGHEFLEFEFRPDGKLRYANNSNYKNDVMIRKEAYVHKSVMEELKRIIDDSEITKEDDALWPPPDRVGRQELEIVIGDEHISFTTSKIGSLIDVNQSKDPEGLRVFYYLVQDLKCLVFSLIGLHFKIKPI
Chain of UniProt Q13257 (Q13257 whole entry, looked up): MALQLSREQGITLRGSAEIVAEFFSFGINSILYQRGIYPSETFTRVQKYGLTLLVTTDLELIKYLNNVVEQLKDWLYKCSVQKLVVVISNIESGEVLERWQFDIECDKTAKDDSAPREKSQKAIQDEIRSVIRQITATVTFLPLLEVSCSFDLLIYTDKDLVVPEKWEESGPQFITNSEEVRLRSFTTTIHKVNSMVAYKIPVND
Chain of UniProt P01130 (P01130 whole entry, looked up): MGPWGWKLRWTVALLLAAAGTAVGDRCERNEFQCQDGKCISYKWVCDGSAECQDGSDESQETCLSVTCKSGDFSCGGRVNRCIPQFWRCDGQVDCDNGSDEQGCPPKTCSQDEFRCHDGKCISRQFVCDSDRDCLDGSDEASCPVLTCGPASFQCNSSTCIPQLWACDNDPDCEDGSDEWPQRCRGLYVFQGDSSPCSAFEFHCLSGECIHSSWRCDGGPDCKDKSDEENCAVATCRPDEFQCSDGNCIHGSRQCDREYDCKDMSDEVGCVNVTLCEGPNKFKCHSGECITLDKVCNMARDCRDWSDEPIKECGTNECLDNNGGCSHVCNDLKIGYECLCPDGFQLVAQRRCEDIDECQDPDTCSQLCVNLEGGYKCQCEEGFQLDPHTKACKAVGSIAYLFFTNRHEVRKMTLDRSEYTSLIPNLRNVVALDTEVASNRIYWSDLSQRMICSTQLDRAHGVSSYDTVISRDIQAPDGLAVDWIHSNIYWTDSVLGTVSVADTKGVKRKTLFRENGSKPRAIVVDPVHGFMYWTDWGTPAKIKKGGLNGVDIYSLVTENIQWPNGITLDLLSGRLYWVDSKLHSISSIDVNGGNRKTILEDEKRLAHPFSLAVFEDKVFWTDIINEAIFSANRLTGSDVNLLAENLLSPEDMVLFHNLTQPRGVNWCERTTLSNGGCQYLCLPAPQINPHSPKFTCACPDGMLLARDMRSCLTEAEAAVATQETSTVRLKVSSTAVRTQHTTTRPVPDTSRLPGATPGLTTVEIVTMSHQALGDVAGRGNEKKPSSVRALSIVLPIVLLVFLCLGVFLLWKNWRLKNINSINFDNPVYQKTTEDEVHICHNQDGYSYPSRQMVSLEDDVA
Chain of UniProt O94822 (O94822 whole entry, looked up): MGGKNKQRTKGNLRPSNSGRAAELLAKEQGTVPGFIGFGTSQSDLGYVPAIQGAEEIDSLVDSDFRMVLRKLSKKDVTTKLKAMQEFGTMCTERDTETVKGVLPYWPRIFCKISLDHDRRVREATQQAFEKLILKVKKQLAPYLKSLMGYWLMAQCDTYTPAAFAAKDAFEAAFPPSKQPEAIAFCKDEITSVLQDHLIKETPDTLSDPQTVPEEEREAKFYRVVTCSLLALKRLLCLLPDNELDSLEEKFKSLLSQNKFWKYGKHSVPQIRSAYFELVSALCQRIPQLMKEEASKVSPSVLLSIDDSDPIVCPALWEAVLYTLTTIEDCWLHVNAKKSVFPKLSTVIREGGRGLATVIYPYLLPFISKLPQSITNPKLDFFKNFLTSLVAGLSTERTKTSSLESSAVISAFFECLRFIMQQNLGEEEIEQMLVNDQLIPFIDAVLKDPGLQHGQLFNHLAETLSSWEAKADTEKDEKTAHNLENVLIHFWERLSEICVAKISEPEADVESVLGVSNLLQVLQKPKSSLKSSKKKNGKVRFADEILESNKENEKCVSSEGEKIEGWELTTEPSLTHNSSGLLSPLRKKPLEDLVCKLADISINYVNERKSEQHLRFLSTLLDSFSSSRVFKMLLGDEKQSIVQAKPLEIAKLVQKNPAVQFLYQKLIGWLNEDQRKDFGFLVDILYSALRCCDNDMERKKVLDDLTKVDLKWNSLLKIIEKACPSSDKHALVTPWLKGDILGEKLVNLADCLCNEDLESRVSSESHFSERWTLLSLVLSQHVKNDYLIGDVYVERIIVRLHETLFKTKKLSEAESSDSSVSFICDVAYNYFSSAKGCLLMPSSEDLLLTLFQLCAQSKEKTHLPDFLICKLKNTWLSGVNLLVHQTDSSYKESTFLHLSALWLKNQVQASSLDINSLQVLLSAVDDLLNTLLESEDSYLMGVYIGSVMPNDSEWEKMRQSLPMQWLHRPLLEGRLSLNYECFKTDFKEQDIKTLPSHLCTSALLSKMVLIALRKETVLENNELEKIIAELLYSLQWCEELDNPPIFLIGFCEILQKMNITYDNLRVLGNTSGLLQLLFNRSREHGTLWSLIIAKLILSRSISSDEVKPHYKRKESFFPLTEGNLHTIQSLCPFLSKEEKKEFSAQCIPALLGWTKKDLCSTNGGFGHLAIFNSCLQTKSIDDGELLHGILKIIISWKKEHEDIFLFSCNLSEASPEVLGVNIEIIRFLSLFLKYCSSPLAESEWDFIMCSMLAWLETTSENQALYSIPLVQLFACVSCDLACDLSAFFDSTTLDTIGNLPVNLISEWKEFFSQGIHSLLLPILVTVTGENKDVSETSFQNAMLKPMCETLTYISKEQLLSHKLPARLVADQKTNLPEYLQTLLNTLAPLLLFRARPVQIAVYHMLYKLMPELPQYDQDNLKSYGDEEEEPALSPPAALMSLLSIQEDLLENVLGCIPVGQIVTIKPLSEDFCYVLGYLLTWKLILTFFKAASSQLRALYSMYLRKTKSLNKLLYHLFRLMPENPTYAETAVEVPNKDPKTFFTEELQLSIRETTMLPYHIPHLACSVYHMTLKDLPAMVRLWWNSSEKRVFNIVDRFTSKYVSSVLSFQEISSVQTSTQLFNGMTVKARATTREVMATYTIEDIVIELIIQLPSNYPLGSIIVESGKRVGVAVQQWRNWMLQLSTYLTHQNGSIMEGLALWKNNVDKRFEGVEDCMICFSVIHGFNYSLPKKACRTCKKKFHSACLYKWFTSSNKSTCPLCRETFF
Chain of UniProt Q9NYL2 (Q9NYL2 whole entry, looked up): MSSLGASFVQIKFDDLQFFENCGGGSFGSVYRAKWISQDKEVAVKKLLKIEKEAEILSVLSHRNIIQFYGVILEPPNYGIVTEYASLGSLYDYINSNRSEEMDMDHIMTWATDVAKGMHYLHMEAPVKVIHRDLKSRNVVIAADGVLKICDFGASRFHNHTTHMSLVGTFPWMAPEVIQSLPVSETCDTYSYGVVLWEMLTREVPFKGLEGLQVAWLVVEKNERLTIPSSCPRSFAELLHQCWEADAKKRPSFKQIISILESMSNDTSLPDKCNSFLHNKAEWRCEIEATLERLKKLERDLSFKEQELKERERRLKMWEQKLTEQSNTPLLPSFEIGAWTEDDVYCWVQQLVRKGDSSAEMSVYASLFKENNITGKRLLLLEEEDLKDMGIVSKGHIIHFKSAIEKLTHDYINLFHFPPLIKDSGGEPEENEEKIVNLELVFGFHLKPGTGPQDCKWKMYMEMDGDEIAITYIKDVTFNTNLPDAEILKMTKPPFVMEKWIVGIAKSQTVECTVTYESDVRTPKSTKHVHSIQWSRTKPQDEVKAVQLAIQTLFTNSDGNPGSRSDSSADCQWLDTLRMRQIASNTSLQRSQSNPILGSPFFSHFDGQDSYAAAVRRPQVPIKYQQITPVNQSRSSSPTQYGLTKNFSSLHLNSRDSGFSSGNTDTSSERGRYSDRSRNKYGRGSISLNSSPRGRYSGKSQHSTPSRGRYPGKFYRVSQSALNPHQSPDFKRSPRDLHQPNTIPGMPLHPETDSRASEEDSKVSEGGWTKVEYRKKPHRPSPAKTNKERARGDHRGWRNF
Chain of UniProt Q96GA3 (Q96GA3 whole entry, looked up): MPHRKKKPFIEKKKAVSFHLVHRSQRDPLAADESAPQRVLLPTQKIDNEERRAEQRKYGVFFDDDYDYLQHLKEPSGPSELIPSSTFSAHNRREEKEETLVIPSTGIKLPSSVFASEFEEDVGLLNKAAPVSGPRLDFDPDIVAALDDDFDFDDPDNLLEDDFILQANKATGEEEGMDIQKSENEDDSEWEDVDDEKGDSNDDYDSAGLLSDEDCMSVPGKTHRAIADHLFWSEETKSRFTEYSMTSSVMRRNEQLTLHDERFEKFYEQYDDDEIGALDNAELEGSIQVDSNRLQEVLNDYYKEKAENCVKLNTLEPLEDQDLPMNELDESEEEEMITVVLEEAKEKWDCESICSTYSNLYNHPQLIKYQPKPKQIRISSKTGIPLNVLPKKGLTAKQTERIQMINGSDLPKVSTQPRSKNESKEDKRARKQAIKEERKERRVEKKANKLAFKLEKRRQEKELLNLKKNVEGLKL
Chain of UniProt Q8NC54 (Q8NC54 whole entry, looked up): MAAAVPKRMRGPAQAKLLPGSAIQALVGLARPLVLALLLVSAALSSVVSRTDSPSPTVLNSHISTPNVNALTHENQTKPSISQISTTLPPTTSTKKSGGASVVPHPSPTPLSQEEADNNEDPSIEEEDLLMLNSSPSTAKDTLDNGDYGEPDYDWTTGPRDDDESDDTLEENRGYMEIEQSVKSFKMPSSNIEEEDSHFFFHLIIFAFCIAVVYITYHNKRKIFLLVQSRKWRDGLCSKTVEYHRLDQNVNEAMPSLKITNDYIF
Chain of UniProt Q8WV07 (Q8WV07 whole entry, looked up): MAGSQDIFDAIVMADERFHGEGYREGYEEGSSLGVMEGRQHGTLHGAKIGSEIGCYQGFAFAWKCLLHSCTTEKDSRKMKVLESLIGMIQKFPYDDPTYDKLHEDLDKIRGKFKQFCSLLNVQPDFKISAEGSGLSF

Target | log2 fold change
MCUR1 (UniProt Q96AQ8) | 0.012 (inactive)
ITPRIP (UniProt Q8IWB1) | 0.081 (inactive)
MAP2K1 (UniProt Q02750) | 0.049 (inactive)
LPGAT1 (UniProt Q92604) | 0.077 (inactive)
LMNB1 (UniProt P20700) | -0.012 (inactive)
LTV1 (UniProt Q96GA3) | -0.035 (inactive)
MAIP1 (UniProt Q8WWC4) | 0.088 (inactive)
MIER1 isoform 12 (UniProt Q8N108) | 0.012 (inactive)
KCT2 (UniProt Q8NC54) | 0.017 (inactive)
KPNA4 (UniProt O00629) | 0.045 (inactive)
MAPK12 (UniProt P53778) | 0.09 (inactive)
LDLR (UniProt P01130) | 0.01 (inactive)
LMF2 (UniProt Q9BU23) | -0.078 (inactive)
LTN1 isoform 3 (UniProt O94822) | -0.006 (inactive)
LRPPRC (UniProt P42704) | 0.336 (inactive)
MAD2L1 (UniProt Q13257) | 0.031 (inactive)
LARP4B (UniProt Q92615) | 0.001 (inactive)
ILK (UniProt Q13418) | -0.208 (inactive)
LTO1 (UniProt Q8WV07) | -0.009 (inactive)
KIF3A (UniProt Q9Y496) | 0 (inactive)
MAP3K20 (UniProt Q9NYL2) | 0.03 (inactive)
MAGOHB (UniProt Q96A72) | 0.067 (inactive)
MAP3K4 isoform 2 (UniProt Q9Y6R4) | -0.003 (inactive)
